Cdc42 wt: modulators (inhibitors or activators) of GTP binding to human Cdc42 wildtype; P60953; GST-Cdc42 beads, Bodipy-GTP binding, flow cytometry; actives lie on both sides; percent activity (GTP binding), % at 10 µM; hit rate 0.2% among 190,000; AID 761;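 active = percent activity GTP binding at least 20 points away from the 100% baseline, either down as inhibitor or up as activator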;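 note: median bead fluorescence of bound Bodipy-FL-GTP at 100 nM; below 100% means less GTP binding so inhibitor and above means activator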
Target sequence (P60953 whole entry, looked up): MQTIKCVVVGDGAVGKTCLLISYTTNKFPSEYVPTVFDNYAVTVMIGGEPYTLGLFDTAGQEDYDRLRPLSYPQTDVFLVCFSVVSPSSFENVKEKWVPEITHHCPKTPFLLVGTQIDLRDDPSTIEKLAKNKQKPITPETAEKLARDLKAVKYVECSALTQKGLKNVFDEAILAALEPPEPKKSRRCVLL
Rab2A wt mod: changes GTP binding to wildtype dog Rab2A, up or down; hit rate 0.19% among 190,000; GTP binding activity, % at 10 µM; P61105; GST-Rab2 wt beads, Bodipy-GTP binding, flow cytometry; AID 760;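 active = GTP binding activity at least 20 points away from 100%, either lowered or raised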
HRas wt GTP: human HRas wildtype GTP binding, change in either direction; GST-Ras wt beads, Bodipy-FL-GTP binding, flow cytometry; actives lie on both sides; AID 759; GTP binding activity, % at 10 µM; hit rate 0.14% among 190,000;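 active = GTP binding activity at least 20% away from the 100% baseline, either lowered as inhibitor or raised as activator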
Target sequence (P01112 whole entry, looked up): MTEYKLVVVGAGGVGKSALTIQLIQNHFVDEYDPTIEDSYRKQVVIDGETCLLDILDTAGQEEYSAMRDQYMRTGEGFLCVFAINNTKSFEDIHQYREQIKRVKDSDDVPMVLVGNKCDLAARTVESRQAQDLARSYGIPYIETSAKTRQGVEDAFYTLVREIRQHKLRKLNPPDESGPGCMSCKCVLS
Rac1 wt GTP bind: modulators of human Rac1 wildtype GTP binding | AID 757 | hit rate 0.27% among 190,000 | GST-Rac1 beads, fluorescent GTP binding, flow cytometry; actives lie on both sides; 0 = cold GTP competed, 100 = untreated | GTP binding activity (% of control), % at 10 µM;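 active = GTP binding activity at least 20 points away from the 100% control level, either lower or higher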
Rac1 mut GTP: modulators of GTP binding to human Rac1 activated mutant. GST-Rac1 activated beads, fluorescent GTP binding, flow cytometry; actives lie on both sides; 100% means binding = to untreated wells. AID 764. hit rate 0.11% among 190,000. P63000. percent activity (GTP binding), % at 10 µM;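 active = GTP binding at least 20 percentage points away from the 100% baseline, in either direction, so actives lie on both sides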
Rab7 wt GTP bind: modulators of GTP binding to dog Rab7 wildtype GTPase | GTP binding activity (percent of control), % at 10 µM | GST-Rab7 beads, fluorescent GTP binding, flow cytometry; actives lie on both sides; untreated = 100%, excess cold GTP = 0% | AID 758 | hit rate 0.055% among 190,000;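 active = fluorescent GTP binding to Rab7 beads changed by at least 20 points from the 100% baseline, either direction, mostly lower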;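 note: median green fluorescence of bound Bodipy-FL-GTP per Rab7 bead population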
Hits are given with their value; [ ] = remark or other dose. Sampled rows, rich in hits. Any-hit rate of the full collection: about 0.38%.

How did Cc1ccccc1OCCn1cc(/C(N)=N/O)c2ccccc21 do in these assays?
Cdc42 wt: inactive; Rab2A wt mod: inactive; HRas wt GTP: inactive; Rac1 wt GTP bind: inactive; Rac1 mut GTP: inactive; Rab7 wt GTP bind: inactive

How did CCn1nc(C(=O)OCC(=O)c2cc(C)n(Cc3cccs3)c2C)c2ccccc2c1=O do in these assays?
Cdc42 wt: 77.0; Rab2A wt mod: 76.0; HRas wt GTP: inactive; Rac1 wt GTP bind: 78.0; Rac1 mut GTP: 74.0; Rab7 wt GTP bind: inactive

What do the screens show for `Cc1ccc(-n2c(=O)cc(N3CCc4ccccc4C3)[nH]c2=O)cc1`?
Cdc42 wt: inactive; Rab2A wt mod: inactive; HRas wt GTP: inactive; Rac1 wt GTP bind: 126.0[activator]; Rac1 mut GTP: inactive; Rab7 wt GTP bind: inactive

How did Cc1ccc(NC(=O)c2ccccc2OCC(=O)Nc2cccc(Cl)c2C)nc1 do in these assays?
Cdc42 wt: inactive; Rab2A wt mod: inactive; HRas wt GTP: inactive; Rac1 wt GTP bind: inactive; Rac1 mut GTP: inactive; Rab7 wt GTP bind: inactive

Results for COc1ccc(-n2c(C)cc(C(=O)Cn3nc(C(=O)O)c4ccccc4c3=O)c2C)cc1 ?
Cdc42 wt: inactive; Rab2A wt mod: inactive; HRas wt GTP: inactive; Rac1 wt GTP bind: inactive; Rac1 mut GTP: inactive; Rab7 wt GTP bind: inactive

What do the screens show for `O=C(O)c1cc(C(=O)O)cc(-c2ccc(/C=c3/sc4nc5ccccc5n4c3=O)o2)c1`?
Cdc42 wt: inactive; Rab2A wt mod: 79; HRas wt GTP: inactive; Rac1 wt GTP bind: inactive; Rac1 mut GTP: inactive; Rab7 wt GTP bind: inactive

What do the screens show for `CCOc1cc(N2CCOCC2)c(OCC)cc1NC(=O)c1ccc(OC(C)C)cc1`?
Cdc42 wt: inactive; Rab2A wt mod: inactive; HRas wt GTP: inactive; Rac1 wt GTP bind: inactive; Rac1 mut GTP: inactive; Rab7 wt GTP bind: inactive

What do the screens show for `C/C(=N\Nc1ccc(S(N)(=O)=O)cc1[N+](=O)[O-])c1ccc2c(c1)OCO2`?
Cdc42 wt: inactive; Rab2A wt mod: inactive; HRas wt GTP: inactive; Rac1 wt GTP bind: 76.0; Rac1 mut GTP: inactive; Rab7 wt GTP bind: inactive

Results for Cn1cc(C(=O)N2CCc3ccccc3C2)c(=O)c2cc(S(=O)(=O)N3CCCCC3)ccc21 ?
Cdc42 wt: inactive; Rab2A wt mod: inactive; HRas wt GTP: inactive; Rac1 wt GTP bind: 121.0[activator]; Rac1 mut GTP: inactive; Rab7 wt GTP bind: inactive

Results for COC(=O)/C=C/C(=O)Nc1cccnc1 ?
Cdc42 wt: inactive; Rab2A wt mod: inactive; HRas wt GTP: inactive; Rac1 wt GTP bind: inactive; Rac1 mut GTP: inactive; Rab7 wt GTP bind: inactive

What do the screens show for `CCOc1ccc(NC(=S)N(CCc2c(C)[nH]c3ccccc23)Cc2ccco2)cc1`?
Cdc42 wt: inactive; Rab2A wt mod: inactive; HRas wt GTP: inactive; Rac1 wt GTP bind: inactive; Rac1 mut GTP: inactive; Rab7 wt GTP bind: inactive

How did CCn1cc(/C=N/NC(=O)COc2cccc3cccnc23)c2ccccc21 do in these assays?
Cdc42 wt: inactive; Rab2A wt mod: inactive; HRas wt GTP: inactive; Rac1 wt GTP bind: inactive; Rac1 mut GTP: inactive; Rab7 wt GTP bind: inactive

How did COc1ccc(/C=N/Nc2ncnc3sc(C)c(C)c23)cc1 do in these assays?
Cdc42 wt: inactive; Rab2A wt mod: inactive; HRas wt GTP: inactive; Rac1 wt GTP bind: inactive; Rac1 mut GTP: inactive; Rab7 wt GTP bind: inactive

Results for Cn1c(O)c(C2=c3ccccc3=NC2=O)[nH]c1=S ?
Cdc42 wt: inactive; Rab2A wt mod: inactive; HRas wt GTP: inactive; Rac1 wt GTP bind: 79.0; Rac1 mut GTP: inactive; Rab7 wt GTP bind: inactive

Results for O=C(c1nn(Cc2ccccc2)c(=O)c2ccccc12)N1CCN(C/C=C/c2ccccc2)CC1 ?
Cdc42 wt: inactive; Rab2A wt mod: inactive; HRas wt GTP: inactive; Rac1 wt GTP bind: inactive; Rac1 mut GTP: inactive; Rab7 wt GTP bind: inactive

How did CCCN1C(=O)/C(=C\C=C2/Sc3ccccc3N2CC)SC1=S do in these assays?
Cdc42 wt: 73.0; Rab2A wt mod: 74.0; HRas wt GTP: 68.0; Rac1 wt GTP bind: 69.0; Rac1 mut GTP: 75.0; Rab7 wt GTP bind: 77.0

Results for Cc1nc2ncccn2c1-c1csc(Nc2ccc(N(C)C)cc2)n1 ?
Cdc42 wt: inactive; Rab2A wt mod: inactive; HRas wt GTP: inactive; Rac1 wt GTP bind: inactive; Rac1 mut GTP: inactive; Rab7 wt GTP bind: inactive

What do the screens show for `COc1ccccc1Nc1nc(-c2c(C)nc3ncccn23)cs1`?
Cdc42 wt: 66.0; Rab2A wt mod: 62.0; HRas wt GTP: 62.0; Rac1 wt GTP bind: 63.0; Rac1 mut GTP: 79.0; Rab7 wt GTP bind: inactive

Results for Cc1ccc(C)c(OCCn2cc(/C=C(\C#N)C(=O)NCc3ccco3)c3ccccc32)c1 ?
Cdc42 wt: inactive; Rab2A wt mod: inactive; HRas wt GTP: inactive; Rac1 wt GTP bind: inactive; Rac1 mut GTP: inactive; Rab7 wt GTP bind: inactive

What do the screens show for `COc1ccc(/C=C2/N=C(SCC(=O)Nc3cc(C)on3)N(c3ccccc3)C2=O)cc1`?
Cdc42 wt: inactive; Rab2A wt mod: inactive; HRas wt GTP: inactive; Rac1 wt GTP bind: 77.0; Rac1 mut GTP: inactive; Rab7 wt GTP bind: inactive

What do the screens show for `COCc1cc(C)nc(N/N=C/c2ccc(-c3ccc(C(=O)O)c(Cl)c3)o2)c1C#N`?
Cdc42 wt: 73.0; Rab2A wt mod: 77.0; HRas wt GTP: 78.0; Rac1 wt GTP bind: 67.0; Rac1 mut GTP: inactive; Rab7 wt GTP bind: inactive

What do the screens show for `Cc1ccc(C)c(NC(=O)C(c2ccccc2)N2CCOCC2)c1` (stereo not given)?
Cdc42 wt: inactive; Rab2A wt mod: inactive; HRas wt GTP: inactive; Rac1 wt GTP bind: inactive; Rac1 mut GTP: inactive; Rab7 wt GTP bind: inactive

How did Cc1ccccc1C(=O)Nc1ccc2c(C#N)c3nc4ccccc4nc3n2c1 do in these assays?
Cdc42 wt: inactive; Rab2A wt mod: 76.0; HRas wt GTP: inactive; Rac1 wt GTP bind: 76.0; Rac1 mut GTP: inactive; Rab7 wt GTP bind: inactive

What do the screens show for `O=C(Cn1c(-c2cscn2)nc2ccccc21)Nc1cc(F)ccc1F`?
Cdc42 wt: inactive; Rab2A wt mod: inactive; HRas wt GTP: inactive; Rac1 wt GTP bind: 121[activator]; Rac1 mut GTP: inactive; Rab7 wt GTP bind: inactive

Results for [O-]/C(=C(\C(=S)NCc1ccccc1)[n+]1ccccc1)c1ccc(Cl)cc1 ?
Cdc42 wt: inactive; Rab2A wt mod: inactive; HRas wt GTP: inactive; Rac1 wt GTP bind: inactive; Rac1 mut GTP: inactive; Rab7 wt GTP bind: inactive

What do the screens show for `O=C(O)CCN1C(=O)/C(=C\c2ccc(-c3nc4ccccc4s3)o2)SC1=S`?
Cdc42 wt: 69.0; Rab2A wt mod: 66.0; HRas wt GTP: 74.0; Rac1 wt GTP bind: 67.0; Rac1 mut GTP: 71.0; Rab7 wt GTP bind: 74.0

How did Cc1cc2[nH]c3c(c[n+](C)c4ccccc34)c2cc1C do in these assays?
Cdc42 wt: inactive; Rab2A wt mod: inactive; HRas wt GTP: inactive; Rac1 wt GTP bind: 76.0; Rac1 mut GTP: inactive; Rab7 wt GTP bind: inactive

How did Cc1c(N=C2N=C(NC(=O)c3ccc(F)cc3)c3ccccc32)c(=O)n(-c2ccccc2)n1C do in these assays?
Cdc42 wt: inactive; Rab2A wt mod: inactive; HRas wt GTP: inactive; Rac1 wt GTP bind: inactive; Rac1 mut GTP: inactive; Rab7 wt GTP bind: inactive
